Data taken from PubChem BioAssay (NCATS).
Records with an inconclusive call do not appear. Active and inactive are the calls of the source. Calls follow the shape of the dose curve; as a rule, active = well fitted curve in the direction sought with a large enough effect; inconclusive = small, poorly fitted or top-dose-only effect, or another doubt; inactive = no such curve, though single readings can be large; an effect the other way counts as inactive or inconclusive.

Key:
HaCat = assay: Cytotoxic Profiling of Annotated Libraries Using Quantitative High-Throughput Screening (AID 1296008); details: Five cell lines viability, CellTiter-Glo ATP luminescence, 48-72 h; max response: hits give low values; also: nearly all actives have a fitted effect of over 60% in size
Procedure, shortened: (§1)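 Cytotoxicity was measured as CellTiter-Glo ATP luminescence, read after 10 min at room temperature. Compound treatment of the cells lasted 48 or 72 hr at 37 degrees Celsius in a qHTS format.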

KB-3-1 = assay: as above; details: Five cell lines viability, CellTiter-Glo ATP luminescence, 48-72 h; max response: hits give low values
Procedure, shortened: as §1

NIH3T3 = assay: as above; details: Five cell lines viability, CellTiter-Glo ATP luminescence, 48-72 h; max response: hits give low values
Procedure, shortened: as §1

C33A = assay: Primary qHTS to identify gynecologic anti-cancer compounds using libraries of approved drugs and bioactive compounds (AID 1345084); details: Gynecologic cancer cell panel viability, ATPlite luminescence, 48 h; series mostly up to 57.5 µM; also: nearly all actives have a fitted effect of over 55% in size
Procedure, shortened: (§2)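 Cytotoxicity screen measuring ATP content by luciferase luminescence. Each compound is applied at five concentrations for 48 h at 37 C with 5% CO2.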

CAOV3 = assay: as above; details: Gynecologic cancer cell panel viability, ATPlite luminescence, 48 h; series mostly up to 57.5 µM
Procedure, shortened: as §2

CASKI = assay: as above; details: Gynecologic cancer cell panel viability, ATPlite luminescence, 48 h; series mostly up to 57.5 µM
Procedure, shortened: as §2

Es-2 = assay: as above; details: Gynecologic cancer cell panel viability, ATPlite luminescence, 48 h; series mostly up to 57.5 µM
Procedure, shortened: as §2

HeLa = assay: as above; details: Gynecologic cancer cell panel viability, ATPlite luminescence, 48 h; series mostly up to 57.5 µM
Procedure, shortened: as §2

Hek293T = assay: as above; details: Gynecologic cancer cell panel viability, ATPlite luminescence, 48 h, control line for the selectivity index; series mostly up to 57.5 µM
Procedure, shortened: as §2

JEG-3 = assay: as above; details: Gynecologic cancer cell panel viability, ATPlite luminescence, 48 h; series mostly up to 57.5 µM
Procedure, shortened: as §2

OV90 = assay: as above; details: Gynecologic cancer cell panel viability, ATPlite luminescence, 48 h; series mostly up to 57.5 µM
Procedure, shortened: as §2
% is scaled to controls: 0 for no effect and ±100 for the full control effect.

C[C@@H]1CC[C@]2(C(=O)O)CC[C@]3(C)C(=CCC4[C@@]5(C)C[C@@H](O)[C@H](O)[C@@](C)(CO)C5CC[C@]43C)C2[C@]1(C)O (stereo partly drawn)
inactive: max response (HaCat) 4.14% | max response (KB-3-1) 2.17% | max response (NIH3T3) -6.81% | Potency (C33A) | Potency (CAOV3) | Potency (CASKI) | Potency (Es-2) | Potency (HeLa) | Potency (Hek293T) | Potency (JEG-3) | Potency (OV90)

CC(=O)OCC1(O)CCC2C(COC3OC(CO)C(O)C(O)C3OC(=O)/C=C/c3ccc(O)cc3)=COC(OC(=O)CC(C)C)C21 (stereo not drawn)
inactive: max response (HaCat) -35.1% | outcome (KB-3-1) | max response (NIH3T3) 3.4% | Potency (C33A) | Potency (CAOV3) | Potency (CASKI) | Potency (Es-2) | Potency (HeLa) | Potency (Hek293T) | Potency (JEG-3) | Potency (OV90)

CC(C)(C)c1ccc(S(=O)(=O)Nc2ccc(Cl)cc2C(=O)c2cc[n+]([O-])cc2)cc1
inactive: max response (HaCat) -10.2% | outcome (KB-3-1) | max response (NIH3T3) -1.11% | Potency (C33A) | Potency (CAOV3) | Potency (CASKI) | Potency (Es-2) | Potency (HeLa) | Potency (Hek293T) | Potency (JEG-3) | Potency (OV90)

CC(C)(C)NC(=O)[C@@H](c1cccnc1)N(C(=O)c1ccco1)c1ccc(C(C)(C)C)cc1
inactive: max response (HaCat) -16.4% | outcome (KB-3-1) | max response (NIH3T3) 4.2% | Potency (C33A) | Potency (CAOV3) | Potency (CASKI) | Potency (Es-2) | Potency (HeLa) | Potency (Hek293T) | Potency (JEG-3) | Potency (OV90)

COc1ccc(CCO[C@@H]2O[C@H](CO[C@@H]3OC[C@H](O)[C@H](O)[C@H]3O)[C@@H](O)[C@H](O)[C@H]2O)cc1
inactive: max response (HaCat) -19% | max response (KB-3-1) 4% | max response (NIH3T3) -5.95% | Potency (C33A) | Potency (CAOV3) | Potency (CASKI) | Potency (Es-2) | Potency (HeLa) | Potency (Hek293T) | Potency (JEG-3) | Potency (OV90)

C=C1C(=O)O[C@H]2[C@H]1CC/C(C)=C/CC[C@@]1(C)O[C@@H]21
inactive: max response (HaCat) -3.65% | max response (KB-3-1) -4.28% | max response (NIH3T3) 0.479% | Potency (C33A) | Potency (CAOV3) | Potency (CASKI) | Potency (Es-2) | Potency (HeLa) | Potency (Hek293T) | Potency (JEG-3) | Potency (OV90)

COc1ccc(/C=C\C(=O)O)c(O[C@@H]2O[C@H](CO)[C@@H](O)[C@H](O)[C@H]2O)c1
inactive: max response (HaCat) -1.35% | outcome (KB-3-1) | max response (NIH3T3) 0.681% | Potency (C33A) | Potency (CAOV3) | Potency (CASKI) | Potency (Es-2) | Potency (HeLa) | Potency (Hek293T) | Potency (JEG-3) | Potency (OV90)

CC(C)c1ccc2c(c1)C(=O)CC1[C@@](C)(C(=O)O)CCC[C@]21C (stereo partly drawn)
inactive: max response (HaCat) -7.44% | max response (KB-3-1) -10.5% | max response (NIH3T3) 0.286% | Potency (C33A) | Potency (CAOV3) | Potency (CASKI) | Potency (Es-2) | Potency (HeLa) | Potency (Hek293T) | Potency (JEG-3) | Potency (OV90)

C=C1CCCC2(C)CC3(OC)OC(=O)C(C)=C3CC12 (stereo not drawn)
inactive: max response (HaCat) 2.5% | max response (KB-3-1) -2.16% | max response (NIH3T3) -10.6% | Potency (C33A) | Potency (CAOV3) | Potency (CASKI) | Potency (Es-2) | Potency (HeLa) | Potency (Hek293T) | Potency (JEG-3) | Potency (OV90)

C=C1[C@H](OC(C)=O)[C@H]2[C@@H](OC(C)=O)[C@](C)(OC(C)=O)C[C@]2(OC(C)=O)C(=O)[C@H](C)/C=C/C(C)(C)C(=O)[C@H](OC(=O)C(C)C)[C@H]1OC(C)=O
inactive: max response (HaCat) -2.43% | outcome (KB-3-1) | max response (NIH3T3) 2.17% | Potency (C33A) | Potency (CAOV3) | Potency (CASKI) | Potency (Es-2) | Potency (HeLa) | Potency (Hek293T) | Potency (JEG-3) | Potency (OV90)

CC(=O)O[C@H]1[C@@H](O)[C@H](O[C@H]2[C@@H]3C=CO[C@@H](O[C@H]4O[C@@H](CO)[C@H](O)[C@@H](O)[C@@H]4O)[C@@H]3[C@@]3(CO)O[C@@H]23)O[C@@H](C)[C@@H]1OC(=O)/C=C/c1ccccc1
inactive: max response (HaCat) -2.99% | outcome (KB-3-1) | max response (NIH3T3) -6.79% | Potency (C33A) | Potency (CAOV3) | Potency (CASKI) | Potency (Es-2) | Potency (HeLa) | Potency (Hek293T) | Potency (JEG-3) | Potency (OV90)

C/C=C/C(O)C1OC(=O)CC1Nc1ccc(C(=O)O)cc1 (stereo not drawn)
inactive: max response (HaCat) -8.27% | max response (KB-3-1) 8.51% | max response (NIH3T3) 1.46% | Potency (C33A) | Potency (CAOV3) | Potency (CASKI) | Potency (Es-2) | Potency (HeLa) | Potency (Hek293T) | Potency (JEG-3) | Potency (OV90)

CC(=O)O[C@H]1CC[C@H](C)[C@@]2(C)[C@H](OC(C)=O)c3c(C)coc3C(=O)[C@H]12
inactive: max response (HaCat) 2.83% | max response (KB-3-1) 6.49% | max response (NIH3T3) -5.72% | Potency (C33A) | Potency (CAOV3) | Potency (CASKI) | Potency (Es-2) | Potency (HeLa) | Potency (Hek293T) | Potency (JEG-3) | Potency (OV90)
